Entries with a potency or affinity are not part of this list. Results filed as inconclusive are left out. Values without a mark were called inactive.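 Rule for the calls: active = in every test run, a fitted half-maximal concentration for signal decrease at or below twice the highest tested concentration; inconclusive = runs disagree, flat 30 to 70% decrease, or poor fit; inactive = the rest.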
Test: activation of miR-122 Renilla sensor silencing – cell-based, Huh7 psiCHECK-miR122, Renilla luciferase, cherry-picked, dose response (AID 651956);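 note: Renilla luciferase from a miR-122 sensor reporter so lower signal means miR-122 activation; 0% = median neutral control wells and -100% = median positive control wells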
Details: Huh7 psiCHECK-miR122 Renilla luciferase reporter, 48 h; series mostly up to 35 µM; activity change, negative = signal decrease: at the top concentration

**Q.** For `COC(=O)c1c(N)nc(C)n1-c1ccc(OC)cc1`, which “activity change, negative = signal decrease” value is on record?
**A.** -18.8%

**Q.** Which “activity change, negative = signal decrease” value does the source give for `CN1CCN(c2ccc(Cl)cc2NC(=O)c2ccc(S(=O)(=O)N3CCCCCC3)cc2)CC1` here?
**A.** -22.6%

**Q.** For `O=C(c1ccccc1)N1C[C@H]2[C@@H](c3ccccc31)[C@@H](CO)N2C(=O)CN1CCOCC1`, which “activity change, negative = signal decrease” value is on record?
**A.** 121%

**Q.** Which “activity change, negative = signal decrease” value does the source give for `COc1cc(Cl)cc(/C=N\NC(=O)c2ccc3c(c2)OCO3)c1O` here?
**A.** 42.6%

**Q.** Which “activity change, negative = signal decrease” value does the source give for `COc1cc2nc(C3CCC3)n(NC(=O)C3CCCC(OC)C3)c(=O)c2cc1OC` (centres undefined) here?
**A.** 72.1%

**Q.** For `COc1cc(-c2nnc(-c3ccco3)o2)ccc1OCc1ccccc1`, which “activity change, negative = signal decrease” value is on record?
**A.** -42.4%

**Q.** For `COc1ccc(C#Cc2ccc3c(c2)O[C@@H](CN(C)C(=O)CN2CCOCC2)[C@@H](C)CN([C@H](C)CO)S3(=O)=O)cc1`, which “activity change, negative = signal decrease” value is on record?
**A.** 14.7%

**Q.** For `Cc1cc(C)cc(NC(=O)Nc2ccc3c(c2)C(=O)N(C)[C@@H]2CC[C@H](CC(=O)O)O[C@@H]2CO3)c1`, which “activity change, negative = signal decrease” value is on record?
**A.** 73.4%

**Q.** Which “activity change, negative = signal decrease” value does the source give for `COc1ccc(NS(=O)(=O)c2ccc(NC(=O)C(C)(C(F)(F)F)C(F)(F)F)cc2)nn1` here?
**A.** -17.6%

**Q.** For `CC(C)C(=O)Nc1ccc2c(c1)C(=O)N(C)[C@@H]1CC[C@H](CC(=O)O)O[C@H]1CO2`, which “activity change, negative = signal decrease” value is on record?
**A.** -14.9%

**Q.** For `CCN(CC)CCOc1cccc(C(C)C)c1`, which “activity change, negative = signal decrease” value is on record?
**A.** 5.69%

**Q.** Which “activity change, negative = signal decrease” value does the source give for `CN1C(=O)c2cc(NC(=O)c3cccs3)ccc2OC[C@H]2O[C@@H](CC(=O)NCCN3CCCCC3)CC[C@H]21` here?
**A.** 17.9%

**Q.** With `COc1cccc(NC(=O)Nc2ccc3c(c2)C(=O)N(C)C[C@@H](OC)[C@@H](C)CN[C@H](C)CO3)c1` as the compound, how does the “activity change, negative = signal decrease” value read?
**A.** 16.7% [at 30 µM]

**Q.** With `CCC(=O)N1[C@H](CN(C(C)C)S(C)(=O)=O)[C@@H](c2ccccc2)[C@@H]1CO` as the compound, how does the “activity change, negative = signal decrease” value read?
**A.** -31.1%

— PubChem BioAssay AID651956 (Broad Institute, 2012)
